Test [1] is described as follows: compounds binding Alexa647 anti-His antibody – biochemical, small-molecule microarray, 635 nm fluorescence, artefact control for SMM control protein annotation, primary screen (AID 1128).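 Also: score merges feature fluorescence with signal-to-noise for each printed compound spot.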 The settings on record: higher = more signal.
Test [2] relates to Human papillomavirus type 1a E7 protein (residues 1-88). The test is described as follows: HPV1a E7 small-molecule binders, primary screen, biochemical, small-molecule microarray, residues 1-88, 635 nm (AID 1129). As to conditions: small-molecule microarray binding, fluorescence 635 nm; higher = more signal.
Test [3] has as its target Focal adhesion kinase 1 (Homo sapiens) (UniProt Q05397). Briefly: PTK2 protein binding on printed compound slides – biochemical, small-molecule microarray, 635/667 nm fluorescence, BSA, DTT, primary screen (AID 1130).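 Also: composite of spot emission at 667 nm and signal to noise over triplicate slides.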 The settings on record: 635 nm fluorescence, higher = more signal.
Test [4] relates to Fibrinogen (Alexa647-labelled). The test is described as follows: Alexa647-fibrinogen binding to printed small molecules – biochemical, small-molecule microarray, 635/667 nm fluorescence, artefact control for SMM control-protein annotation, profiling panel (AID 1131).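 Also: z-score merges 667 nm fluorescence with per-spot signal-to-noise over triplicate slides.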 As to conditions: fibrinogen-A647 binding fluorescence, higher = more signal.
In test [5] the target is Follistatin (Homo sapiens) (UniProt P19883). Briefly: FST protein binding to printed compounds – biochemical, small-molecule microarray, 635/667 nm fluorescence, primary screen (AID 1132). The settings on record: 635 nm fluorescence, higher = more signal.
The target of test [6] is Fibroblast growth factor 2 (Homo sapiens) (UniProt P09038). Briefly: basic fibroblast growth factor binding to printed compounds – biochemical, small-molecule microarray, 635/667 nm fluorescence, primary screen (AID 1133). The settings on record: FGF2, fluorescence 635/667, higher = more signal.
A short description of test [7]: JC-1 mitochondrial potential readout, lung cancer cells – cell-based, A549, JC-1 fluorescence, basal, 24 h, 100 nL, profiling panel (AID 1138).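 Also: A549 lung adenocarcinoma cells under basal conditions with no added stimulus; test concentration not given here.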 The settings on record: higher = more signal.
The next test relates to Lefty1. Briefly: Lefty1 protein binding to printed compounds – biochemical, small-molecule microarray, 635/667 nm fluorescence, primary screen (AID 1139). The settings on record: fluorescence 635/667, higher = more signal.
Test [8] has as its system wheat germ agglutinin (Triticum aestivum), Alexa647-labelled. The test is described as follows: Alexa647-WGA lectin binding to printed small molecules – biochemical, small-molecule microarray, 635/667 nm fluorescence, artefact control for SMM control-protein annotation, profiling panel (AID 1140).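 Also: score merges 667 nm feature emission with signal to noise over triplicate slides.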 The settings on record: WGA-A647 binding, 635 nm fluorescence, higher = more signal.

For test [9], the target named is Luciferin 4-monooxygenase (Photinus pyralis) (UniProt P08659). Briefly: inhibition of purified Photinus pyralis luciferase – biochemical, luminescence, purified enzyme, 2006 set, primary screen (AID 1141).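 Also: cell-free assay with purified firefly luciferase at 100 ng per well in PBS; test concentration not given here.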 As to conditions: purified firefly luciferase, SteadyGlo luminescence, 30 min; higher = more signal, called active from +8 up or from −8 down.
Test [10] deals with Wnt5a (protein binding on small-molecule microarray). Briefly: small molecules binding Wnt5a protein – biophysical, small-molecule microarray, 635/667 nm fluorescence, primary screen (AID 1142).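 Also: fluorescence read at 667 nm with signal to noise per printed feature.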 The settings on record: 635 nm fluorescence, higher = more signal.
Test [11] can be described thus: ATP-based viability of Huh7 replicon cells – cell-based, CellTiter-Glo luminescence, basal, 48 h, cytotoxicity control for HCV replication inhibitor project, primary screen (AID 1143).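 Also: Huh7 hepatoma cells carrying a hepatitis C replication reporter with no stimulus; test concentration not given here.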 As to conditions: higher = more signal, called active from +8 up or from −8 down.
The nature of test [12]: Pseudomonas biofilm growth suppression – PAO1 strain, BacTiter-Glo luminescence, LB-PBS, primary screen (AID 1144). The settings on record: P. aeruginosa PAO1 biofilm, 12 h, higher = more signal.
Test [13] in a line: basal CRE-LacZ reporter activity in PC12 – cell-based, unstimulated, primary screen (AID 1145). The settings on record: no forskolin, luminescence, 4.5 h, higher = more signal, called active from +8 up or from −8 down.
Test [14] in a line: forskolin-driven CRE-LacZ activity in PC12 – cell-based, CRE-LacZ reporter, forskolin-stimulated, primary screen (AID 1146).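 Also: PC12 cells with 6xCRE LacZ reporter stimulated by forskolin 10 µM; beta-galactosidase reporter signal reflecting CREB driven transcription.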 As to conditions: luminescence, 4.5 h, higher = more signal, called active from +8 up or from −8 down.
The target of test [15] is Streptavidin (Streptomyces avidinii) (UniProt P22629). The test is described as follows: compounds binding control protein streptavidin – biophysical, small-molecule microarray, 635/667 nm fluorescence, artefact control for SMM compound annotation, primary screen (AID 1147).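 Also: signal reflects streptavidin binding to arrayed compounds as a control protein.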 As to conditions: higher = more signal.
A short description of test [16]: probe aInhba binding on compound microarray – biochemical, small-molecule microarray, 635/667 nm fluorescence, primary screen (AID 1148).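 Also: score merges 667nm spot fluorescence with signal-to-noise for antibody binding to printed compounds.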 As to conditions: higher = more signal.
In test [17] the target is Torsin-1A (Homo sapiens) (UniProt O14656). The test is described as follows: TOR1A wild-type binding on microarray – cell lysate, small-molecule microarray, lysate, 635/667 nm, primary screen (AID 1149). As to conditions: COS7 hTOR1A-WT lysate, 635 nm fluorescence, higher = more signal.
For test [18] the target is unchanged. The test is described as follows: torsin A mutant lysate binding on microarrays – cell lysate, small-molecule microarray, COS7 lysate, 635/667 nm fluorescence, primary screen (AID 1150).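 Also: score pools 667 nm emission and signal to noise measuring lysate protein binding.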 As to conditions: COS7 hTOR1A mutant lysate, 635 nm fluorescence, higher = more signal.
Test [19] has as its system Sonic hedgehog protein (Shh). The test is described as follows: Sonic hedgehog microarray binding compounds – biochemical, small-molecule microarray, 635/667 nm fluorescence, primary screen (AID 1151).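 Also: Shh protein binding to compounds spotted on small-molecule microarray slides; score combines spot fluorescence intensity with signal-to-noise across triplicate slides.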 The settings on record: 635 nm fluorescence, higher = more signal.

Active and inactive are the calls of the source. Unless noted, no rule for the calls is given here.

Chain of Focal adhesion kinase 1 (Homo sapiens) (Q05397 whole entry, looked up): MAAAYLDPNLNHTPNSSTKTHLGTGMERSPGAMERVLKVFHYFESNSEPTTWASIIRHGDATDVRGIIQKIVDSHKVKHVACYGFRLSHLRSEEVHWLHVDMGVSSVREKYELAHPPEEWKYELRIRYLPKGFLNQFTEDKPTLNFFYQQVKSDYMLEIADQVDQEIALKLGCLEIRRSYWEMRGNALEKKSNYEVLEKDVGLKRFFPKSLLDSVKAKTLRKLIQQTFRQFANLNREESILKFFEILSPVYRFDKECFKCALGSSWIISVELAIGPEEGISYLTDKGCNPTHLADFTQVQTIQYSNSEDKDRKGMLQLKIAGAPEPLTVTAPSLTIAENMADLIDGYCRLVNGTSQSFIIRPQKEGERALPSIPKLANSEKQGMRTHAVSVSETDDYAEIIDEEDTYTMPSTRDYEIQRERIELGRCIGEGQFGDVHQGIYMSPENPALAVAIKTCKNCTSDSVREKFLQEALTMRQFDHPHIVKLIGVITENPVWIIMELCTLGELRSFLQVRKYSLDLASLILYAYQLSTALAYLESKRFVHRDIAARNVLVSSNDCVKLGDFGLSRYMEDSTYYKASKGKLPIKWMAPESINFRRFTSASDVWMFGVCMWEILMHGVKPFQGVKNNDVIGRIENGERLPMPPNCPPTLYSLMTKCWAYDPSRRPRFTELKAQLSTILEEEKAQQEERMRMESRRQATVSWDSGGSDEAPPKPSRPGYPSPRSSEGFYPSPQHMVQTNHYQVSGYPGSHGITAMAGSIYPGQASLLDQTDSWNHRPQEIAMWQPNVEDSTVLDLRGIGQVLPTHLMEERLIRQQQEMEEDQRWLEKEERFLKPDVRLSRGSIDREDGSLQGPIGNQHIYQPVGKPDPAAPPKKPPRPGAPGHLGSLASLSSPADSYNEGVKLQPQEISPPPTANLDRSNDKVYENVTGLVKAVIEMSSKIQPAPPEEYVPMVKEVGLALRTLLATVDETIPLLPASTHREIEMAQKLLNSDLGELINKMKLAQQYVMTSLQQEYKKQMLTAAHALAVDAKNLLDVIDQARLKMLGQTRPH
Chain of Luciferin 4-monooxygenase (Photinus pyralis) (P08659 whole entry, looked up): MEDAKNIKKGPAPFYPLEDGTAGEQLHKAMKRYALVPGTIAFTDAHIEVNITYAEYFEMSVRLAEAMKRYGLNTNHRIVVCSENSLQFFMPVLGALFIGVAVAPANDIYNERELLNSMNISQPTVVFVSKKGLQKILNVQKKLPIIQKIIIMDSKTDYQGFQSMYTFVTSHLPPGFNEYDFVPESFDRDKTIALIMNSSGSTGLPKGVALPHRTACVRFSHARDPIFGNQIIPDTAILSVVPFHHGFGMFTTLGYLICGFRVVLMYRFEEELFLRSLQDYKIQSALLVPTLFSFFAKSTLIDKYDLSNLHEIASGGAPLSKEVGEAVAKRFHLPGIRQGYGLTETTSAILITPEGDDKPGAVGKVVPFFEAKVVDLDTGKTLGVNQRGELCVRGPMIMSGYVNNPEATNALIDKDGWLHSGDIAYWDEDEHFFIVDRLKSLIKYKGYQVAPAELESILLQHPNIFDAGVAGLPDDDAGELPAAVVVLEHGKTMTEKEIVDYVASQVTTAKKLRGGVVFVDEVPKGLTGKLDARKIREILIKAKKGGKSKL
Chain of Torsin-1A (Homo sapiens) (O14656 whole entry, looked up): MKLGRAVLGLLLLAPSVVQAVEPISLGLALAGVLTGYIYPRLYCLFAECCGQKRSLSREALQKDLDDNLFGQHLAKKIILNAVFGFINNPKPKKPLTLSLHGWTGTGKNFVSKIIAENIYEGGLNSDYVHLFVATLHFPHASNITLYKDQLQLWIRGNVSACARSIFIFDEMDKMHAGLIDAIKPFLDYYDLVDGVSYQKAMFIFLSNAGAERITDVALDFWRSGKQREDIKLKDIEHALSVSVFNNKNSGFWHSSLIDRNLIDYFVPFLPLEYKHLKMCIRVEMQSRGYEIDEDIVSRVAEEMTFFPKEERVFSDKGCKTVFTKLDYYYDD
Chain of Follistatin (Homo sapiens) (P19883 whole entry, looked up): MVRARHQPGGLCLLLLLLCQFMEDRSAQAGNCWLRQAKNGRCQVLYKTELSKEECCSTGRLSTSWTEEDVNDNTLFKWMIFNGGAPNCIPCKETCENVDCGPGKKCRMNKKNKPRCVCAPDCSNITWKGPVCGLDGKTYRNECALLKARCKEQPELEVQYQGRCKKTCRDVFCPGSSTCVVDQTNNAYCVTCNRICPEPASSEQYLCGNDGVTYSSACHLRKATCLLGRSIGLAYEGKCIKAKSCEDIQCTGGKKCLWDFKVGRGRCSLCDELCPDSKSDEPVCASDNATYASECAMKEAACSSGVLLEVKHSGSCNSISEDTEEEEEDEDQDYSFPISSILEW
Chain of Fibroblast growth factor 2 (Homo sapiens) (P09038 whole entry, looked up): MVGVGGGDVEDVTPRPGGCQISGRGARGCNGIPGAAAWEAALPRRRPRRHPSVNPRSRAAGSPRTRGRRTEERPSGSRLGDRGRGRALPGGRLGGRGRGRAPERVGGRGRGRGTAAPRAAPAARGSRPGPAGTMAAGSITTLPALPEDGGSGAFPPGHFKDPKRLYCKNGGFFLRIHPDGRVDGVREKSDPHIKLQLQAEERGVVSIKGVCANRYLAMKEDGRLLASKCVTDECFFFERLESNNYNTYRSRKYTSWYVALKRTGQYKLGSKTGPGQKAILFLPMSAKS
Chain of Streptavidin (Streptomyces avidinii) (P22629 whole entry, looked up): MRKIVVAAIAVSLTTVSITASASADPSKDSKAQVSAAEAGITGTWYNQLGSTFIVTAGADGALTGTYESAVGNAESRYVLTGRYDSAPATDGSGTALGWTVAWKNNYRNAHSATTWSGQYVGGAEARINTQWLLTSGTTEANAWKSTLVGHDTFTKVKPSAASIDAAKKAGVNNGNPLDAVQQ

Turning to `O=C1NC(=O)C2C1C=CC(C(O)c1cc(C(F)(F)F)cc(C(F)(F)F)c1)N2Nc1ccccn1` (stereo not given), the composite z-score is 0.191 in test [1]; 0.289 in test [2]; 0.187 in test [3]; 0.604 in test [4]; 0.89 in test [5]; 0.047 in test [6]. Also, the composite z-score is 0.187 with Lefty1; 0.574 in test [8]; -0.102 in [10]; 0.0086 in test [15]; -0.0059 in test [16]; -0.138 with Torsin-1A (Homo sapiens) [17]. In addition, the composite z-score with Torsin-1A (Homo sapiens) [18] was 0.237; in [19] it was 0.87. Also, the z-score was 0.456 in [7]; 0.0198 (inactive) in test [9]; 0.804 (inactive) in test [11]; -0.162 (inactive) in test [12]; 0.0501 (inactive) in [13]; 0.403 (inactive) in [14].
As to `CC(C)=CCN[C@H](CO)c1ccccc1`, the composite z-score in test [1] is -0.23; in test [2] it was -0.341; in [3], -0.0383; in test [4], 0.118; in [5], 0.546; in test [6], 0.314. The composite z-score was 0.564 in the test with Lefty1; -0.246 in test [8]; -0.249 in [10]; 0.0079 in test [15]; 0.102 in test [16]; -0.801 in the test with Torsin-1A (Homo sapiens) [17]. Also, the composite z-score with Torsin-1A (Homo sapiens) [18] worked out at 0.324; in test [19], 0.627. Moreover, the z-score was -0.989 in test [7]; 0.765 (inactive) in test [9]; -3.85 (inactive) in [11]; -0.0678 (inactive) in [12]; -1.05 (inactive) in test [13]; 0.0877 (inactive) in [14].
In the case of `COc1cc2c(cc1O)C(C1CC1)N(Cc1sc3ccccc3c1Cl)CC2` (stereo not given), the composite z-score was 1.53 in test [1]; 0.87 in test [2]; -0.0249 in test [3]; 0.762 in [4]; 0.439 in test [5]; 0.124 in test [6]. In addition, the composite z-score in the test on Lefty1 was -0.619; in test [8] it was 0.402; in [10], -0.207; in [15], 0.583; in test [16], -0.024; with Torsin-1A (Homo sapiens) [17] it was 1.45. In addition, the values for the composite z-score (with Torsin-1A (Homo sapiens) [18]; in test [19]) were 0.982 and -0.206, respectively. The z-score in [7] was -1.55; in test [9] it was -0.593 (inactive); in [11] it was -5.05 (inactive); in [12], 1.26 (inactive); in test [13] it was -0.671 (inactive); in [14], 1.82 (inactive).
For `COc1cc2c(cc1OC)CN(C(=O)[C@H]1[C@@H]3C(=O)O[C@@H](c4ccccc4)[C@@H](c4ccccc4)N3[C@@H](c3ccc(O)cc3)[C@]13C(=O)Nc1ccc(C#CCCO)cc13)CC2`, the composite z-score in test [1] stood at 1.31; in [2], 1.21; in test [3] it was 0.055; in test [4] it was 0.807; in [5], 1.12; in test [6], 0.0827. The composite z-score was 0.0938 with Lefty1; 0.943 in test [8]; -0.0279 in test [10]; 0.491 in test [15]; -0.0405 in [16]; 0.0143 with Torsin-1A (Homo sapiens) [17]. In addition, the composite z-score was determined as 0.618 with Torsin-1A (Homo sapiens) [18] and 0.0545 in [19]. Also, the z-score in [7] was -0.824; in test [9], 1.1 (inactive); in test [11] it was -1.04 (inactive); in [12] it was -0.827 (inactive); in test [13], 0.0653 (inactive); in test [14], -0.163 (inactive).
`COCCOC(=O)N1C(=O)[C@@]2(c3cc(C#CC4(O)CCCCCC4)ccc31)[C@H](c1ccc(OCCO)cc1)N1[C@H](c3ccccc3)[C@H](c3ccccc3)OC(=O)[C@H]1[C@@H]2C(=O)N1CCN(c2ncccn2)CC1`: the composite z-score in test [1] turned out to be 1.39; in test [2], 1.21; in test [3], 0.333; in [4], 0.956; in test [5], 1.03; in test [6], 0.758. For the same compound, the composite z-score in the test on Lefty1 was 0.651; in test [8] it was 0.458; in test [10] it was 0.499; in test [15] it was 2.07; in test [16], 0.0541; with Torsin-1A (Homo sapiens) [17], 0.782. For the same compound, the composite z-score with Torsin-1A (Homo sapiens) [18] stood at 0.629; in test [19], 1.17. The z-score in [7] is -1.1; in test [9], -0.606 (inactive); in test [11] it was -0.922 (inactive); in test [12] it was 0.517 (inactive); in [13], 0.346 (inactive); in [14] it was 0.838 (inactive).
